Experimental data published in the supplement of paper PMC10849652.
The full data set covers some 7,900 targets. This sample favours those with a hit. About 0.6% of all pairs of compound and target were hits.

How the values were obtained:
Assay in all cases: log2 fold change, soluble protein after heating vs DMSO (PISA); higher = thermal stabilisation; K562 cells, 10 uM, 30 min; active = over 0.2 and 3.5 SD of the protein, either way, in both replicates (recomputed)
erlotinib = compound: C#Cc1cccc(Nc2ncnc3cc(OCCOC)c(OCCOC)cc23)c1 [erlotinib]
Procedure, shortened: (§1)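 K562 cells at 2×10^6 cells/mL were treated with 10 μM compound for 30 min. Aliquots were heated for 3 min across 48°C-58°C, pooled, and extracted in PBS with 0.5% NP-40 at 4°C; soluble protein was the supernatant after 21,000xg for 90 min. Soluble protein was quantified by TMTpro 16plex LC-MS/MS with channel sums equalised, and reported as log2 fold change in thermal stability against DMSO controls, with values from duplicates.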

[1] = compound: C/C(=N\NC(=O)C1=CC(=CC=C1)S(=O)(=O)N2CCOCC2)/C3=C(C=CC(=C3)Cl)O
Procedure, shortened: as §1

[2] = compound: C1=CC(=C(C=C1Cl)C2=NC3=NC=CN=C3C(=N2)NC4=CC=NC=C4)F
Procedure, shortened: as §1

[3] = compound: C1=CC(=CC=C1C2=NC3=C(N2)C=C(C=C3)C(=O)N)OC4=CC=C(C=C4)Cl
Procedure, shortened: as §1

[4] = compound: C1=CC2=C(C=CC(=C2)/C=C\3/C(=O)NC(=NCC4=CC=CS4)S3)N=C1
Procedure, shortened: as §1

[5] = compound: C1=CC2=NC=CN=C2C=C1/C=C/3\C(=O)NC(=O)S3
Procedure, shortened: as §1

[6] = compound: C1=CC=C(C=C1)C2=NC(=C(N2)C3=CC=NC=C3)C4=CC(=C(C=C4)Cl)O
Procedure, shortened: as §1

[7] = compound: C1=CC=C2C(=C1)C3=NNC4=CC=CC(=C43)C2=O
Procedure, shortened: as §1

[8] = compound: C1CCN(C1)C(=O)NC2=CC=CC(=C2)NC3=NC=C(C(=N3)NCCC4=CN=CN4)Br
Procedure, shortened: as §1

[9] = compound: C1CN(CCC1(CC2=CC=C(C=C2)Cl)N)C3=NC=NC4=C3C=CN4
Procedure, shortened: as §1

Measured: log2 fold change

HNRNPUL2 (UniProt Q1KMD3)
inactive: erlotinib -0.054 | [1] -0.08 | [2] -0.138 | [3] -0.015 | [4] -0.057 | [5] 0.012 | [6] -0.056 | [7] -0.014 | [8] 0.011 | [9] -0.102

FANCI (UniProt Q9NVI1)
inactive: erlotinib 0.083 | [1] 0.026 | [2] 0.056 | [3] 0.062 | [4] 0.142 | [5] 0.008 | [6] 0.053 | [7] -0.019 | [8] -0.028 | [9] -0.006

HP1BP3 (UniProt Q5SSJ5)
Sequence of UniProt Q5SSJ5 (Q5SSJ5 whole entry, looked up): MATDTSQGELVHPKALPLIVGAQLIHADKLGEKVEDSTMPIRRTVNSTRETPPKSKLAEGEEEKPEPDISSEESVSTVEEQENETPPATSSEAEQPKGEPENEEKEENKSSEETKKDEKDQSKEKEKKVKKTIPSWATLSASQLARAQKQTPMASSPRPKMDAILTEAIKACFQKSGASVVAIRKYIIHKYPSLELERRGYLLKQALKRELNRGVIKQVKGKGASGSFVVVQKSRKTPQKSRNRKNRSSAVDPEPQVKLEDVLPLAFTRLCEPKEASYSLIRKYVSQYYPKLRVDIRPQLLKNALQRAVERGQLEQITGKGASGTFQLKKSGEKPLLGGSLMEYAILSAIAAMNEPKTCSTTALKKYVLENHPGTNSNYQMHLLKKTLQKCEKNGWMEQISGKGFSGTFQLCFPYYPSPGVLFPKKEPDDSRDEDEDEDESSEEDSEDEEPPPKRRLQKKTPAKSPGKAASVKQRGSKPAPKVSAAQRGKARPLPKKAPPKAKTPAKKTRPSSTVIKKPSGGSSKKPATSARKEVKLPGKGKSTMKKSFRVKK
inactive: erlotinib 0.071 | [1] -0.035 | [2] -0.04 | [3] 0.028 | [4] 0.069 | [5] 0.064 | [6] -0.013 | [7] -0.044 | [8] 0.027 | [9] -0.155

HDAC1 (UniProt Q13547)
Sequence of UniProt Q13547 (Q13547 whole entry, looked up): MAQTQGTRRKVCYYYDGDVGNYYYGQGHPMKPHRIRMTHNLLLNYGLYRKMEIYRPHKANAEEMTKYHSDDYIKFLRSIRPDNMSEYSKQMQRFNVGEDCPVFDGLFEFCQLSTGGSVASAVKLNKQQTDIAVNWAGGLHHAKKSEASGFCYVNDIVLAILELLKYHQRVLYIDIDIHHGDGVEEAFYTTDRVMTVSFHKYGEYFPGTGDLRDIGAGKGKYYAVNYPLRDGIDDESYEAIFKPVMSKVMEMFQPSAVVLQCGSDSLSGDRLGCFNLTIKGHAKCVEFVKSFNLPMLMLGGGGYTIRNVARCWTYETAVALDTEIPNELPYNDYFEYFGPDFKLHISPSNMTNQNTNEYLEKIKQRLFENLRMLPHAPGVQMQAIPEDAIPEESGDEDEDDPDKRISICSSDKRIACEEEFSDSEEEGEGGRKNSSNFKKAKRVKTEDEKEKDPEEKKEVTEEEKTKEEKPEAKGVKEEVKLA
active: erlotinib 1.14
inactive: [1] 0.015 | [2] 0.011 | [3] -0.01 | [4] 0.16 | [5] 0.004 | [6] 0.021 | [7] -0.055 | [8] -0.004 | [9] -0.018

GNG5 (UniProt P63218)
Sequence of UniProt P63218 (P63218 whole entry, looked up): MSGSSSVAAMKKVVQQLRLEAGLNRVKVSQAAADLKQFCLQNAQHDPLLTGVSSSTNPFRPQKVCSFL
inactive: erlotinib -0.07 | [1] 0.01 | [3] 0.089 | [4] 0.031 | [5] -0.001 | [6] 0.072 | [7] 0.038 | [8] -0.037 | [9] -0.044
active: [2] 0.436

HIP1R (UniProt O75146)
Sequence of UniProt O75146 (O75146 whole entry, looked up): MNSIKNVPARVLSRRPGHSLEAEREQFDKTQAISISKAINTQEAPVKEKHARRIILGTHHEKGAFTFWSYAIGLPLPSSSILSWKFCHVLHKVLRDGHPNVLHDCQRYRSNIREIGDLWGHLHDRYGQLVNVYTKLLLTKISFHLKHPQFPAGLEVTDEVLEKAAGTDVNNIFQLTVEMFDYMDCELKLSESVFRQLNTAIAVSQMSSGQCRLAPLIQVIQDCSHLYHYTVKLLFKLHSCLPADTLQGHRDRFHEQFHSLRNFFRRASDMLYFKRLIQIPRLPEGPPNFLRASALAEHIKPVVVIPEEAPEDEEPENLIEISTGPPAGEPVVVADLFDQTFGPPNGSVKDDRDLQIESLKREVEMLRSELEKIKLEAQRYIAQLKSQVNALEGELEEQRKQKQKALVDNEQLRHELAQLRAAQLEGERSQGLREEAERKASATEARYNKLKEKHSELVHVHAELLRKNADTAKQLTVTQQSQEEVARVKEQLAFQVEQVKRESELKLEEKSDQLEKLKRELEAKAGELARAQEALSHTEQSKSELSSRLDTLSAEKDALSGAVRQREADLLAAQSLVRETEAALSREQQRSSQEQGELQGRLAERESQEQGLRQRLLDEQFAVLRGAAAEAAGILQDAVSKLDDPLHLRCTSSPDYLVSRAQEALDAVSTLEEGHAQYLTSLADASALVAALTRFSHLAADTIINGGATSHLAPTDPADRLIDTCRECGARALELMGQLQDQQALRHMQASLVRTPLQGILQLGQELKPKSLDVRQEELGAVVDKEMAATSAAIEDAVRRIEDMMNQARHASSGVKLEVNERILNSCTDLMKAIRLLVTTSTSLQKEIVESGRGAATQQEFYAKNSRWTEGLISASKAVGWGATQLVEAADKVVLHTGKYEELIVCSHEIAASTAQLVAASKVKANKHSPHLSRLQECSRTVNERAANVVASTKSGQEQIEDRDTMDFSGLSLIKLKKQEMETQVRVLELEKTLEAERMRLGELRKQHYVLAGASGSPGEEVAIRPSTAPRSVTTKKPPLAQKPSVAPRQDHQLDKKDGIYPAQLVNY
inactive: erlotinib 0.017 | [1] 0.034 | [2] 0.024 | [3] 0.005 | [4] 0.054 | [5] 0.013 | [6] 0.018 | [7] 0.033 | [8] -0.004 | [9] -0.005

HRC (UniProt P23327)
inactive: erlotinib 0.012 | [1] -0.056 | [2] 0.042 | [3] -0.018 | [4] 0.005 | [5] 0.023 | [6] -0.021 | [7] -0.087 | [8] 0.041 | [9] 0.045

FKBP3 (UniProt Q00688)
inactive: erlotinib -0.001 | [1] 0.014 | [2] 0.061 | [3] -0.012 | [4] 0.013 | [5] -0.004 | [6] -0.028 | [7] -0.001 | [8] -0.007 | [9] -0.017

GNS (UniProt P15586)
Sequence of UniProt P15586 (P15586 whole entry, looked up): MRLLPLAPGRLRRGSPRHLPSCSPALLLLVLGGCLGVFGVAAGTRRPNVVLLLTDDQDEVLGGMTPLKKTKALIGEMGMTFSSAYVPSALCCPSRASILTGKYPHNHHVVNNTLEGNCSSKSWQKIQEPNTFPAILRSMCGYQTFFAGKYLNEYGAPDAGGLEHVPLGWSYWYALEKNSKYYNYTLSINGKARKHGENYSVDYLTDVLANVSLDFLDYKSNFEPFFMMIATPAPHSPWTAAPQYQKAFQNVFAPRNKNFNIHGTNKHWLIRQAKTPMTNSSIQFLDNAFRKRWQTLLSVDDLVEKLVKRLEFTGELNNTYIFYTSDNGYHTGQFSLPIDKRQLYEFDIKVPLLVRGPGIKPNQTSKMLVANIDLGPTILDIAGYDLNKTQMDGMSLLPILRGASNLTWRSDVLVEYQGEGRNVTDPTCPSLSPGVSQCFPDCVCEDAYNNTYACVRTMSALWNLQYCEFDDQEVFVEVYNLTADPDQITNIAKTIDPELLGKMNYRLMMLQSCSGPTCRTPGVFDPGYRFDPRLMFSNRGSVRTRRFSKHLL
inactive: erlotinib -0.033 | [1] -0.003 | [2] 0.005 | [3] 0.004 | [4] 0.028 | [5] 0.026 | [6] 0.03 | [7] -0.04 | [8] 0.023 | [9] 0.061

GYG1 (UniProt P46976)
Sequence of UniProt P46976 (P46976 whole entry, looked up): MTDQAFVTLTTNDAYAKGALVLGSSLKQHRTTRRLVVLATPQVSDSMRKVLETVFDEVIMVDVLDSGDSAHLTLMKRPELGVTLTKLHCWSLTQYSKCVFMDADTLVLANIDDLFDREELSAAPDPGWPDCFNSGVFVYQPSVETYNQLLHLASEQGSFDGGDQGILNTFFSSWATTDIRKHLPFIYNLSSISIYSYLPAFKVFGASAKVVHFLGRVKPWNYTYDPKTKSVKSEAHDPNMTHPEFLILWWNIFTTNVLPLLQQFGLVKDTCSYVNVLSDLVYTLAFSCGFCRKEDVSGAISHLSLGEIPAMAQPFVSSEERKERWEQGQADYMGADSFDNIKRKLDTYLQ
inactive: erlotinib -0.064 | [1] 0.016 | [2] -0.23 | [3] 0.005 | [4] 0.089 | [5] -0.039 | [6] -0.109 | [7] 0.083 | [8] -0.075 | [9] -0.027

FUCA2 (UniProt Q9BTY2)
inactive: erlotinib -0.001 | [1] -0.03 | [2] -0.026 | [3] 0.013 | [4] 0.015 | [5] 0.038 | [6] 0.033 | [7] 0.029 | [8] 0.056 | [9] 0.017

FBL (UniProt P22087)
inactive: erlotinib 0.06 | [1] -0.153 | [3] 0.013 | [4] -0.102 | [5] 0.13 | [6] -0.099 | [7] -0.091 | [8] 0.054 | [9] -0.117
active: [2] -0.566

FNTB (UniProt P49356)
active: erlotinib 0.488
inactive: [1] 0.028 | [2] 0.203 | [3] 0.028 | [4] 0.208 | [5] -0.024 | [6] 0.091 | [7] 0.107 | [8] 0.326 | [9] 0.065

HDDC2 (UniProt Q7Z4H3)
inactive: erlotinib -0.014 | [1] 0.059 | [2] 0.039 | [3] 0.018 | [4] -0.072 | [5] 0.034 | [7] 0.024 | [8] -0.039 | [9] 0.076
active: [6] 0.292

GCSH (UniProt P23434)
inactive: erlotinib -0.072 | [1] -0.023 | [2] 0.253 | [3] 0.061 | [4] -0.036 | [5] 0.067 | [6] -0.038 | [7] -0.007 | [8] -0.017 | [9] -0.025

HMGCR isoform 3 (UniProt P04035)
Sequence of UniProt P04035 (P04035 whole entry, looked up): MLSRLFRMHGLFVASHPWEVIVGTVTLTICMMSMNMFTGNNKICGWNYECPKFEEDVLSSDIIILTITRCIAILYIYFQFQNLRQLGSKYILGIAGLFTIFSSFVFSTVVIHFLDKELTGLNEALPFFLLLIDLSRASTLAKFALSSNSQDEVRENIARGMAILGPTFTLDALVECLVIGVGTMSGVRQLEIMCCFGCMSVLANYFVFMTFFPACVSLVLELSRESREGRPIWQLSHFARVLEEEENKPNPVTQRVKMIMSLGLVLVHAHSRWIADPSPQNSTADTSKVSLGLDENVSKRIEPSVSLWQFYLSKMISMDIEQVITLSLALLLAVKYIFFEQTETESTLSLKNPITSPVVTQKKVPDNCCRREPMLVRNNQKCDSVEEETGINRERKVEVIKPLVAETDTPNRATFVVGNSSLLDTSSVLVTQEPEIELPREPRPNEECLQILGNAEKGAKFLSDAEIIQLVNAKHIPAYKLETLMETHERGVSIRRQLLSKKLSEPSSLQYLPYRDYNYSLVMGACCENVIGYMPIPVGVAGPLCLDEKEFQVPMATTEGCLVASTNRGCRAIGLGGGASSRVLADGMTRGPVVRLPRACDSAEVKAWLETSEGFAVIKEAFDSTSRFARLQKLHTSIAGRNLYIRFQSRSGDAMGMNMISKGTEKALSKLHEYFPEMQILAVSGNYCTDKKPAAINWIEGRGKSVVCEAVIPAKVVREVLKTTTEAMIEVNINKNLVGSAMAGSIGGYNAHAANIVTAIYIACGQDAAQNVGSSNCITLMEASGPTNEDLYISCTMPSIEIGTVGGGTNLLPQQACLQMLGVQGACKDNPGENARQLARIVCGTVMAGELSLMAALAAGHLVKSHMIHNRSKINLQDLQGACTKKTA
inactive: erlotinib -0.089 | [1] 0.025 | [2] -0.001 | [3] 0.032 | [4] -0.038 | [5] 0.101 | [6] -0.033 | [7] -0.137 | [8] -0.081 | [9] 0

HRAS (UniProt P01112)
inactive: erlotinib 0.029 | [1] 0.034 | [2] 0.069 | [3] 0.146 | [4] -0.356 | [5] -0.244 | [6] 0.138 | [7] -0.168 | [8] -0.08 | [9] 0.048

HBZ (UniProt P02008)
inactive: erlotinib -0.013 | [1] 0.077 | [2] 0.252 | [3] 0.042 | [4] 0.143 | [5] 0.006 | [6] 0.118 | [7] 0.017 | [8] -0.034 | [9] 0.043

GALC (UniProt P54803)
inactive: erlotinib -0.023 | [1] -0.002 | [2] -0.051 | [3] 0.041 | [4] 0.009 | [5] 0.028 | [6] -0.017 | [7] -0.011 | [8] -0.032 | [9] 0.08

HMGB3 (UniProt O15347)
inactive: erlotinib -0.037 | [1] -0.002 | [2] 0.047 | [3] 0.011 | [5] -0.042 | [6] 0.095 | [7] -0.006 | [8] -0.025 | [9] 0.023
active: [4] -0.267

HHEX (UniProt Q03014)
inactive: erlotinib -0.043 | [1] -0.206 | [2] 0.069 | [3] 0.044 | [4] 0.008 | [5] -0.022 | [6] -0.044 | [7] 0.037 | [8] -0.004 | [9] 0.022

HBA1 (UniProt P69905)
inactive: erlotinib -0.058 | [1] 0.048 | [2] 0.215 | [3] 0.063 | [4] 0.104 | [5] 0.023 | [6] 0.123 | [7] -0.026 | [8] -0.105 | [9] 0.031

FDXR isoform 7 (UniProt P22570)
inactive: erlotinib 0.092 | [1] 0.033 | [2] 0.109 | [3] -0.126 | [4] 0.076 | [5] -0.13 | [6] 0.064 | [7] 0 | [8] 0.025 | [9] 0.019

GSR (UniProt P00390)
Sequence of UniProt P00390 (P00390 whole entry, looked up): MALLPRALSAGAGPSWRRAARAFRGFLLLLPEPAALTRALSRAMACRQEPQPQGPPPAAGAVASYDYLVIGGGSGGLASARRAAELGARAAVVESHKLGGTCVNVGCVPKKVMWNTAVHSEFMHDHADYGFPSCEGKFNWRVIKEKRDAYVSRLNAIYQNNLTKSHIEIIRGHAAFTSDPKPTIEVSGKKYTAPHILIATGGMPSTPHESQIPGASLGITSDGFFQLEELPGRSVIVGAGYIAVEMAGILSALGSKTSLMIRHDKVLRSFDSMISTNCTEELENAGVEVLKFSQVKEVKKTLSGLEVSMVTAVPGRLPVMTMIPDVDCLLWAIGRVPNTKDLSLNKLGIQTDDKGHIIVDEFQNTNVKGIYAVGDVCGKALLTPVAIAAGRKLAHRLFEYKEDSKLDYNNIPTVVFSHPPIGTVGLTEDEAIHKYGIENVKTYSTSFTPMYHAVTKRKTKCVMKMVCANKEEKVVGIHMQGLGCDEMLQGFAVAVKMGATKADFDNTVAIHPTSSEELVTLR
inactive: erlotinib -0.099 | [1] 0.021 | [2] 0.071 | [3] 0.067 | [4] 0.023 | [5] 0.007 | [6] -0.026 | [7] -0.017 | [8] 0.011 | [9] 0.054

GPKOW (UniProt Q92917)
Sequence of UniProt Q92917 (Q92917 whole entry, looked up): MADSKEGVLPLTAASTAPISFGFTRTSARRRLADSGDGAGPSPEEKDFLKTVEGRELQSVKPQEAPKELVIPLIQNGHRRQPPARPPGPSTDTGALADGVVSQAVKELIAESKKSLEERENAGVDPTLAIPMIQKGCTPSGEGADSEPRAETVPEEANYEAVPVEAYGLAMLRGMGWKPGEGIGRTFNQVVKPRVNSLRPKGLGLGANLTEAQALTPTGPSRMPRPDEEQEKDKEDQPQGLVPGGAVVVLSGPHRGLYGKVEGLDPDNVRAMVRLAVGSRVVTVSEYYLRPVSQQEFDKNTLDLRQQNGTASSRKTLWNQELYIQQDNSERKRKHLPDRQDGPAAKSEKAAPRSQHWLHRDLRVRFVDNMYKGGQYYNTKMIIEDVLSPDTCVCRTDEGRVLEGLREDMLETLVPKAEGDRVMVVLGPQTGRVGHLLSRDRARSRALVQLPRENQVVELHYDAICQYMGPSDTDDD
inactive: erlotinib 0.099 | [1] 0.116 | [2] 0.016 | [3] 0.016 | [4] 0.057 | [5] 0.013 | [6] -0.016 | [7] 0.029 | [8] -0.011 | [9] 0.001

FKBP7 (UniProt Q9Y680)
inactive: erlotinib -0.027 | [1] -0.027 | [2] 0.005 | [3] 0.037 | [4] 0 | [5] 0.081 | [6] -0.037 | [7] -0.042 | [8] 0.039 | [9] 0.048

IFRD1 (UniProt O00458)
inactive: erlotinib 0.226 | [1] -0.021 | [2] -0.124 | [3] -0.008 | [4] 0.134 | [5] 0.199 | [6] -0.013 | [7] 0.068 | [8] 0.042 | [9] -0.04

HAT1 (UniProt O14929)
inactive: erlotinib -0.048 | [1] 0.036 | [2] 0.044 | [3] 0.048 | [4] -0.075 | [5] -0.045 | [6] 0.03 | [7] 0.027 | [8] -0.055 | [9] 0.069

GBE1 (UniProt Q04446)
inactive: erlotinib 0.008 | [1] 0.135 | [2] 0.037 | [3] -0.057 | [4] 0.158 | [5] -0.019 | [6] -0.058 | [7] -0.03 | [8] -0.061 | [9] -0.108

HADHA (UniProt P40939)
inactive: erlotinib -0.085 | [1] 0.122 | [2] 0.044 | [3] -0.18 | [4] 0.042 | [5] 0.02 | [6] 0.07 | [7] 0.271 | [8] -0.214 | [9] 0.171
